# PubChem BioAssay (NCI)
# Where “and” joins values, the source holds several entries; their conditions need not be identical. Equal values may be shown once. Compounds without any hit were thinned out: in the full panel of roughly 83,000, 20% have a hit.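 Single-dose data. Exposure time 48 hours. Values below 10 considered active.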 Unmarked numbers belong to inactive results. Calls of active or inactive are those of the source.
# System: TK-10 renal
# Assay: NCI-60 one-dose screen, 48 h (100 = growth as untreated, 0 = no growth, -100 = all killed)
# Settings: 10 µM
# Method: Growth inhibition of the TK-10 human tumor cell line is measured as a screen for anti-cancer activity. Cells are grown in 96 well plates and exposed to the test compound for 48 hours. Compounds are tested at a single concentration, which is 10^-5 M for most compounds. The reported endpoint is percent growth (GI% or GIPRCNT), where numbers from 0 - 100% represent growth inhibition, and numbers from -100% - 0 represent cell death. For example, a value of 40 represents 60% growth inhibition. A value of 0 means no net growth occurred over the course of the experiment. A value of -40 indicates 40% of cells at the beginning of the experiment died by the end of the experiment. A value of -100 means all cells are dead at the end of the experiment.
# NCI-60 Human Tumor Cell Lines Screen was performed using the standard one-dose NCI protocol, which is described in more detail at https://dtp.cancer.gov/discovery_development/nci-60/default.htm.
# Compounds with GIPRCNT values below 10 were considered active. Activity score was based on GIPRCNT using the following formula: […]
# Score is 0 for GIPRCNT values of 100 or above, 50 for GIPRCNT values of 0, and 100 for GIPRCNT values of -100.
row,Compound,growth
1,CC1CCC2(OC1)OC1C(O)C3C4CCC5CC(OC6OC(CO)C(OC7OC(CO)C(O)C(OC8OCC(O)C(O)C8O)C7OC7OC(CO)C(O)C(OC8OC(CO)C(O)C(O)C8O)C7O)C(O)C6O)C(O)CC5(C)C4CCC3(C)C1C2C (stereo not given),-27.4% (active)

# Same assay, conditions: 10 µM unless noted
row,Compound,growth
1,COC1CC2C=C(C)/C=C/C=C/C(=O)NC(c3ccccc3)C/C=C/CCC(O)CC(=O)C2=C1O (stereo not given),-59.9% (active)
2,O=[N+]([O-])c1ccc(Br)c([N+](=O)[O-])c1,102%
3,O=C(O)c1cc(Cc2ccc(O)c(C(=O)O)c2)ccc1O (tested in a mixture with another compound),93%
4,S=C=NCCc1ccccc1,78.9%
5,CC(=O)[O][Hg][c]1c(C)c(C)cc(C)c1C,-82.6% (active)
6,COc1ccc(/C=C(\C)[N+](=O)[O-])cc1OC,-69.2% (active)
7,O=C(CBr)Nc1ccc(Cl)cc1,111%
8,O=C1C(=O)c2ccccc2-c2ccccc21,-97.9% (active)
9,[O-][n+]1ccccc1S,37.2%
10,O=[N+]([O-])/C=C/c1ccc([N+](=O)[O-])cc1,18.8% and 88.6%
11,NC(Cc1ccccc1)c1ccccc1 (stereo not given),101% and 103%
12,COc1ccccc1[As]=[As]c1ccccc1OC (stereo not given),-95.8% (active)
13,Oc1c(I)cc(I)cc1I,103%
14,COS(=O)(=O)c1ccccc1,104%
15,CCOP(=O)(OCC)/C(C#N)=C/c1ccc(Br)cc1,104%
16,COc1ccc2c(ccc3oc([N+](=O)[O-])cc32)c1,-15% (active)
17,CC(=O)Nc1c2sscc-2n(C)c1=O,-100% (active)
18,CC(Cc1ccc2c(c1)OCO2)NN (stereo not given),93%
19,CC(C)c1cc([N+](=O)[O-])cc([N+](=O)[O-])c1O,98.6%

row,Compound,growth
1,COc1cc([C@@H]2c3cc4c(c(O)c3C[C@H]3COC(=O)[C@@H]32)OCO4)cc(OC)c1OC,38.8%
2,CC(C)(C)OOC(=O)/C=C\C(=O)OOC(C)(C)C,101%
3,COc1ccccc1/C=C/[N+](=O)[O-],72.9%
4,COc1cc(/C=C/[N+](=O)[O-])cc(OC)c1OC,-11% (active)
5,O=C(CCl)Nc1ccc(Cl)cc1,66.7%
6,O=[N+]([O-])c1ccc(N2CCOCC2)c2c1no[n+]2[O-],-0.265% (active)
7,NC(=O)c1cc([N+](=O)[O-])c(Cl)c([N+](=O)[O-])c1Cl,-100% (active)
8,NC(=O)c1cc([N+](=O)[O-])c(Cl)c([N+](=O)[O-])c1,84.1%
9,C=NCC#N,100% and 90%
10,O=[P+](O)c1ccccc1,117%
11,NNc1ccccc1,42.3%
12,CN(C)CC1(N)C(=O)NC(=O)NC1=O,97.9%
13,[Cl][Hg][c]1ccc2ccccc2c1,-95.3% (active)
14,COc1cc(/C=C\[N+](=O)[O-])ccc1O,23.5% and 87.1%
15,C#CC1(O)CCC(C(C)(C)C)CC1 (stereo not given),106%
16,Oc1ccccc1-c1ccccc1,97.4% and 105%
17,O=[N+]([O-])c1cc[n+]([O-])c2ccccc12,-22.6% (active)
18,O=C1CCC(=O)N1SC(Cl)(Cl)Cl,99.2%
19,C/C1=C\[C@H](C)C[C@H](C)OC(=O)C[C@H](c2ccc(O)cc2)NC(=O)[C@@H](Cc2c(Br)[nH]c3ccccc23)N(C)C(=O)[C@H](C)NC(=O)[C@@H](C)C1,-81.7% (active)

# Same assay, conditions: 100 µM
row,Compound,growth
1,CC1CCC2(OC1)OC1C(O)C3C4CCC5CC(OC6OC(CO)C(OC7OC(CO)C(O)C(OC8OCC(O)C(O)C8O)C7OC7OC(CO)C(O)C(OC8OC(CO)C(O)C(O)C8O)C7O)C(O)C6O)C(O)CC5(C)C4CCC3(C)C1C2C (stereo not given),-99% (active) and -94% (active)
